Here are results for five molecules from PubChem BioAssay.

Usually AC50 stands for the concentration at which the activity in the assay is half-maximal. For orientation: IC50 means the point on the concentration scale where inhibition reaches its midpoint. Usually inhibition stands for the change of the read-out against control, counted positive when it falls.

Records with an inconclusive call do not appear. Calls of active or inactive are those of the source. Unless noted, no stated cut-off is given here; in the data, active means inhibition above about 80%; inactive means the rest.

The nature of experiment [1]: growth inhibition of DIPG glioma cells, dose response, cell-based, SU-DIPG-XIII, MIPE4.0, CellTiter-Glo, qHTS (AID 1347061; cut-off not given, nearly all actives have AC50 up to about 37 µM;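 further: cells exposed to compound for 48 hours before readout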). The following applies: SU-DIPG-XIII viability, CellTiter-Glo ATP luminescence. (ATP-based viability assays read luminescence as a measure of living cells.)
A short description of experiment [2]: growth inhibition of DIPG glioma cells, dose response, cell-based, JHH-DIPG-1, MIPE4.0, CellTiter-Glo, qHTS (AID 1347062; cut-off not given, nearly all actives have AC50 up to about 27 µM;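 on AC50: cells exposed to compound for two days before readout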). The following applies: JHH-DIPG-1 viability, CellTiter-Glo ATP luminescence.
A short description of experiment [3]: viability loss in pontine glioma line – cell-based, SU-DIPG-XXV, MIPE5.0, CellTiter-Glo, qHTS, dose response (AID 1347065; cut-off not given, nearly all actives have AC50 up to about 26 µM;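 further: cells exposed to compound for 48 hours before ATP readout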). The settings on record: CellTiter-Glo ATP luminescence.
A short description of experiment [4]: JHH-DIPG-1 glioma cell viability, MIPE5.0 library, CellTiter-Glo luminescence, qHTS (AID 1347067; cut-off not given, nearly all actives have AC50 up to about 26 µM;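 further: cells exposed to compound for 48 hours before readout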). The following applies: JHH-DIPG-1 glioma viability, CellTiter-Glo ATP luminescence.
Experiment [5] in a line: SU-DIPG-XXV glioma cell viability, MIPE5.0 library, qHTS (AID 1347068; cut-off not given, nearly all actives have IC50 up to about 30 µM;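 on IC50: cells exposed to compound for 48 hours before viability readout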). (In general: Quantitative high-throughput screening tests each substance at several concentrations.)
The nature of experiment [6]: SU-DIPG-VI glioma cell viability, MIPE4.0 library, CellTiter-Glo luminescence, qHTS (AID 1347066; cut-off not given, nearly all actives have AC50 up to about 30 µM;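 further: cells exposed to compound for 48 hours before readout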). The following applies: CellTiter-Glo ATP luminescence.
The nature of experiment [7]: modifiers of HSF1 nuclear foci, imaging, Selleck Cancer Library (AID 1347162; in the data active means plate-normalised HSF1 focus index below about 0.46). The following applies: human cells, at 10 µM; SSMD: measured here: HSF1 foci SSMD mean; cell count: measured here: cell number; plate-normalised HSF1 focus index: stronger effect = lower value.
The nature of experiment [8]: LFS_MB_P medulloblastoma growth inhibition, cell-based, chromothripsis tumors, cisplatin or BGB combos (AID 1671449).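 Further: cells exposed for 96 hours; 0% = vehicle DMSO and 100% = killing by high DMSO.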 The settings on record: LFS_MB_P medulloblastoma cells.
The nature of experiment [9]: HDN33 neuroblastoma growth inhibition, cell-based, chromothripsis tumors, cisplatin or BGB combos (AID 1671450).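 Further: cells exposed to compound for four days; 0% = vehicle DMSO and 100% = cell killing by high DMSO.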 The settings on record: HDN33 neuroblastoma cells, stronger effect = higher value.
Experiment [10] can be described thus: ICB984 medulloblastoma cell growth inhibition, synergistic combos for chromothripsis tumors, cisplatin or BGB combos (AID 1671451; call rule not given here;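 further: cells exposed for 96 hours before readout; 0% = vehicle DMSO and 100% = killing by high DMSO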). The settings on record: ICB984 medulloblastoma cells, drug combinations, stronger effect = higher value.
A short description of experiment [11]: LFS_MB_1R medulloblastoma cell growth inhibition, synergistic combos for chromothripsis tumors, cisplatin or BGB combos (AID 1671452).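 Further: cells exposed for 96 hours before readout.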 The settings on record: LFS_MB_1R medulloblastoma cells, stronger effect = higher value.
Experiment [12] is described as follows: HTB85 osteosarcoma cell growth inhibition, synergistic combos for chromothripsis tumors, BGB or cisplatin IC20 combos (AID 1671453).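 Further: cells exposed for 96 hours before readout; 0% = vehicle DMSO and 100% = high DMSO killing control.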 The settings on record: HTB85 osteosarcoma cells, drug combinations, stronger effect = higher value.
A short description of experiment [13]: MDA-MB-436 breast carcinoma cell growth inhibition, synergistic combos for chromothripsis tumors, BGB or cisplatin combos (AID 1671458; call rule not given here;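 further: cells exposed for 96 hours; 0% = vehicle DMSO and 100% = killing by high DMSO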). The settings on record: MDA-MB-436 breast carcinoma growth inhibition, drug combinations, stronger effect = higher value.
Experiment [14] in a line: growth inhibition of BT084 medulloblastoma cells, cell-based, ICGC_MB145, cisplatin and BGB IC40 combos (AID 1671461).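 Further: cells exposed to drugs for 96 hours; 0% = vehicle DMSO and 100% = high DMSO full killing control.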 The following applies: drug combinations, stronger effect = higher value.
Experiment [15] in a line: growth inhibition of RCMB18 medulloblastoma cells, cell-based, cisplatin and BGB IC40 combos (AID 1671462).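 Further: cells exposed to compound for four days.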 The following applies: stronger effect = higher value.
Experiment [16] in a line: growth inhibition of CRL1545 osteosarcoma cells, cell-based, cisplatin and BGB IC20 combos (AID 1671464).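 Further: cells exposed to compound for 96 hours before readout; 0% = vehicle DMSO and 100% = high DMSO killing control.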 The settings on record: stronger effect = higher value.
The mark [17] stands for this setting: measured here: combination with BGB IC40, at 0.05 µM.
The mark [18] stands for this setting: measured here: with BGB IC20 combination, at 0.5 µM.
Where [19] appears, read: measured here: with cisplatin IC20 combination, at 0.5 µM.
The mark [20] stands for this setting: measured here: combination with cisplatin, at 0.5 µM.

On to `CC(C)(Cc1ccc2ccccc2c1)NC[C@@H](O)COc1cccc(Cl)c1C#N`, for which the outcome in experiment [1] and in experiment [2] was inactive. Further, the AC50 in [3] and in experiment [4] was 10.5 µM (active) throughout. For the same molecule, the IC50 in experiment [5] is 13.2 µM (active).

`COc1cc(Oc2ccnc3cc(OC)c(OC)cc23)ccc1NC(=O)NC(C)c1nccs1` (centres undefined): the outcome in experiment [1], in experiment [2], in [6], in [4] and in [5] was inactive. The SSMD in [7] turned out to be 1.89. This molecule also displayed a cell count in experiment [7] of 6450. Also, in experiment [7], the plate-normalised HSF1 focus index was 1.1 (inactive).

`C=C1c2cccc(O)c2C(O)=C2C(=O)[C@@]3(O)C(O)=C(C(N)=O)C(=O)[C@@H](N(C)C)[C@@H]3[C@@H](O)[C@H]12`: the result in [1], in [2], in experiment [3], in experiment [6] and in experiment [5] was inactive.

`CCCCC(=O)O[C@]1(C(=O)CO)[C@H](C)C[C@H]2[C@@H]3CCC4=CC(=O)C=C[C@]4(C)[C@@]3(F)[C@@H](O)C[C@@]21C`: the call in experiment [1], in [2] and in experiment [6] was inactive.

Regarding `COc1cc2ncnc(-n3nc(-c4ccccn4)nc3N)c2cc1OC`, the AC50 in [1] was 23.5 µM (active); in [2], 18.7 µM (active); in [3], 10.5 µM (active). Also, the call in experiment [6] and in [5] was inactive. The molecule further gave an SSMD in [7] of 1.68. Also, the cell count in experiment [7] amounted to 7810. Besides, the plate-normalised HSF1 focus index in experiment [7] is 1.06 (inactive). Further, the inhibition in experiment [8] (at 0.5 µM, stronger effect = higher value) was -19.6% (inactive); in experiment [8] (measured here: combination with BGB IC20, at 0.005 µM), -6.46%; in experiment [8] (measured here: combination with BGB IC40, at 0.005 µM), -12%; in experiment [8] (setting [17]), -14.8%; in [8] (measured here: combination with cisplatin, at 0.5 µM, stronger effect = higher value), -28.9%; in [8] (measured here: combination with cisplatin, at 5 µM, stronger effect = higher value), 3.9%. Besides, the inhibition in experiment [9] (BGB combo, at 5 µM) was -0.513%; in [9] (at 0.5 µM), -39.2% (inactive); in [9] (cisplatin combo, at 5 µM) it was 11.6%; in [9] (setting [18]) it was -47.1%; in experiment [9] (setting [19]), -45.4%; in experiment [9] (single agent, at 5 µM) it was 27.9%. The inhibition in experiment [10] (BGB IC20 combo, at 0.005 µM) is 8.82%; in [10] (BGB IC40 combo, at 0.005 µM) it was -28.2%; in experiment [10] (BGB IC40 combo, at 0.05 µM) it was -13.5%; in experiment [10] (at 0.5 µM) it was -27.7% (inactive); in experiment [10] (cisplatin combo, at 0.05 µM), -18%; in experiment [10] (cisplatin combo, at 0.5 µM), -47.4%. The inhibition in experiment [10] (cisplatin combo, at 5 µM) is -33.3%; in experiment [10] (measured here: 5 uM single agent, at 5 µM), -7.48%; in experiment [11] (at 0.5 µM), -45.7% (inactive); in experiment [11] (setting [17]), -46.2%; in experiment [11] (setting [20]) it was -87.1%; in [11] (measured here: combination with cisplatin, at 5 µM), -37.2%. Also, the inhibition in experiment [12] (at 0.5 µM) was -23% (inactive); in experiment [12] (measured here: with BGB IC20, at 0.5 µM), -35.6%; in [12] (measured here: with BGB IC20, at 5 µM) it was 15.3%; in experiment [12] (measured here: with cisplatin IC20, at 0.5 µM), -19.3%; in [12] (measured here: with cisplatin IC20, at 5 µM), 25.5%; in [12] (single agent, at 5 µM) it was 39.7%. The inhibition in experiment [13] (at 0.5 µM) was -17.5% (inactive); in [13] (measured here: BGB combination, at 0.5 µM), -21.1%; in experiment [13] (measured here: BGB combination, at 5 µM), -18.6%; in experiment [13] (measured here: cisplatin combination, at 0.5 µM) it was -13.3%; in experiment [13] (measured here: cisplatin combination, at 5 µM), -24.4%; in experiment [14] (at 0.5 µM) it was 0.0685% (inactive). Further, the inhibition is 7.09% in experiment [14] (cisplatin combination, at 0.5 µM); 63.7% in experiment [14] (cisplatin combination, at 5 µM); 69% in [14] (measured here: BGB IC40 combination 0.05 uM, at 0.05 µM); 13.7% in experiment [14] (single agent, at 5 µM); -14.5% (inactive) in experiment [15] (at 0.5 µM); 36.5% in experiment [15] (cisplatin combo, at 5 µM). In addition, the inhibition in [15] (measured here: BGB IC40 combination, at 0.05 µM) is -31.7%; in experiment [15] (setting [20]) it was -5.13%; in experiment [15] (single agent, at 5 µM) it was -24.7%; in [16] (at 0.5 µM) it was -59.7% (inactive); in [16] (setting [18]) it was -65.7%; in [16] (setting [19]) it was -56.7%. Moreover, the inhibition in experiment [16] (single agent, at 0.05 µM) is -35.9%; in experiment [16] (single agent, at 5 µM) it was -52.5%.
